Source: PubChem BioAssay
ZTA DNA inh: blocks Epstein-Barr virus ZTA, an EBNA-1 counter-screen; ZTA-DNA binding, fluorescence polarization; inhibition, % at 11 µM; actives 0.15% (n = 320,000); AID 2234; in the data active = inhibition above about 33%
Target sequence (P03206 whole entry, looked up): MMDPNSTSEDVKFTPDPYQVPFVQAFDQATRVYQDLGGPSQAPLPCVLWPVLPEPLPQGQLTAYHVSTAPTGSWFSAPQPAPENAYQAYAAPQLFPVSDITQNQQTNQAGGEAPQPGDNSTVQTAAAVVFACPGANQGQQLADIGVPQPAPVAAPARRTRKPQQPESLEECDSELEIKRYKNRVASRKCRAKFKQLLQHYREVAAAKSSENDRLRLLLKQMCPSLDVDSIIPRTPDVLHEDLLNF
NALP1 yeast inh: NALP1 inflammasome inhibitors in reconstituted yeast, colorimetric, S. cerevisiae, triplicate retest. S. cerevisiae NALP1/ASC/caspase-1 growth, X-gal OD620, 72 h. inhibition, % at 10 µM. actives 0.61% (n = 280,000). AID 2071, 2009; in the data active = inhibition mostly above about 24%, no sharp cut-off; inactive = mostly below about 32%
NALP3 yeast inh: NALP3 inflammasome inhibitors in reconstituted yeast, primary screen, luminescence, uHTS; inhibition, % at 10 µM; actives 0.39% (n = 330,000); Yeast reconstituted NLRP3/ASC/caspase-1, beta-gal luminescence, 24 h;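 active = inhibition of 50% or more; inactive = inhibition below 50%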
EBNA-1 inh: EBNA-1 DNA-binding inhibitors, primary screen, biochemical, fluorescence polarization. inhibition, % at 14.8 µM. actives 0.34% (n = 300,000); in the data active = inhibition above about 28%
dFosB act-1: activators of delta FosB homodimer, primary screen, biochemical, fluorescence polarization, TAMRA-CDK5 oligo, single point; Protein FosB (Mus musculus), P13346; purified delta FosB; percent of positive-control signal above neutral wells; activation, % at 25 µM; actives 0.99% (n = 340,000);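 active = mean activation above about 17%, with every replicate also reaching it, limit read from the data, passing the limit was not always enough; inconclusive = only one of the two conditions met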
Target sequence (P13346 whole entry, looked up): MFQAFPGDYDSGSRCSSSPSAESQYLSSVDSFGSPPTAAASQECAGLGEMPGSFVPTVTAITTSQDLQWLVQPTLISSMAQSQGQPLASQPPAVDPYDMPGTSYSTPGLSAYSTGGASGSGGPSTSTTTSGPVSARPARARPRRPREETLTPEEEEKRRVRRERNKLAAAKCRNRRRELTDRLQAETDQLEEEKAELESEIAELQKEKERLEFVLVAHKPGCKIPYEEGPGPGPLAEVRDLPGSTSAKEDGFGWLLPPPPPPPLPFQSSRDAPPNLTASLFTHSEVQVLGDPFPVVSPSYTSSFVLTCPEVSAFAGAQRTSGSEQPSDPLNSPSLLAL
PolyA inhibitor: polyadenylation inhibitors in yeast reporter cells, primary screen, luminescence, S. cerevisiae | AID 1875, 2009 | S. cerevisiae SKY197-pL101 polyadenylation reporter, beta-gal luminescence; efflux-impaired pdr1/pdr3 knockout yeast; score 100 = 6 SD above DMSO | activity score, % at 12 µM | actives 0.02% (n = 300,000);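 active = lowest replicate activity score at least 50, where 100 means six control SD above control mean; inconclusive = lowest score under 50 but half or more replicates reach 50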;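 note: yeast exposed to compound for 9 h at 30 °C; higher score means more reporter readthrough which indicates perturbed polyadenylation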
dFosB act-2: activators of mouse delta FosB DNA binding, confirmation, biochemical, fluorescence polarization, TAMRA-CDK5 oligo, cherry-picked samples; shares compounds with dFosB act-1; 2,400 tested, under 10 active; purified delta FosB; normalised: neutral wells 0, positive control 100; AID 588690, 2011; activation, % at 24.9 µM;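 active = highest replicate activation at or above 34% and every replicate reaching that threshold; inconclusive = meets only one of the two criteria; inactive = meets neither criterion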;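 note: higher polarization means more probe DNA bound by delta FosB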
Of the large screens only hits and unclear results are named; the others gave an inactive call (follow-up assays come after a bar, where shown). Hits are enriched below; roughly 2.2% of the tested compounds scored in any of these assays.

O=C(O)C1C(=O)NCC1c1ccccc1 (configuration not stated)	none
Cn1ncc2c(Nc3ccc(Br)cc3)nc(Nc3ccc(Br)cc3)nc21	dFosB act-1 53.2 | dFosB act-2 inactive
Cn1ncc2c(Nc3cccc(Cl)c3)nc(Nc3cccc(Cl)c3)nc21	dFosB act-1 31.4 | dFosB act-2 inactive
Oc1ccc(C[C@H]2CNC(=S)N2CC2CCCN2C[C@H](Cc2ccc(O)cc2)N2C[C@H](Cc3ccccc3)N(CC3CCCCCC3)C2=S)cc1 (some centres not stated)	dFosB act-1 72 (no result: ZTA DNA inh, NALP1 yeast inh, NALP3 yeast inh, EBNA-1 inh, PolyA inhibitor) | dFosB act-2 inactive
CCC1(CC)NC(=O)N(CC(=O)Nc2cccc3ccccc23)C1=O	none (no result: ZTA DNA inh, NALP1 yeast inh, EBNA-1 inh, PolyA inhibitor)
Cn1c(SCC(=O)Nc2ccc(F)cc2)nc2c([nH]c3ccccc32)c1=O	dFosB act-1 21 | dFosB act-2 inactive
COc1ccc(OC)c2sc(N(CCCN(C)C)C(=O)CCS(=O)(=O)c3ccccc3)nc12	none (no result: NALP1 yeast inh)
CN1/C(=C\C(=O)c2ccco2)C(C)(C)c2ccccc21	ZTA DNA inh 147.3, EBNA-1 inh 38.7, dFosB act-1 23.8 | dFosB act-2 inactive
Cc1cc(C)cc(NC(=O)Cn2nnc(C(=O)NCc3cccs3)c2N)c1	dFosB act-1 58 | dFosB act-2 inactive
COc1ccc([C@@]2(C(C)C)ON(c3ccccc3C(F)(F)F)C2=O)cc1	none (no result: NALP1 yeast inh, EBNA-1 inh, PolyA inhibitor)
C=CCOc1ccc(/C=C2\SC(=S)N(NS(=O)(=O)c3ccccc3)C2=O)cc1	none
Cc1cccc(N2CCN(C(=O)c3ccc(-n4cncn4)c([N+](=O)[O-])c3)CC2)c1C	none
Cc1c(C(=O)NCCSCc2cccc(C(F)(F)F)c2)cnn1-c1ccc(Cl)cc1	none
COc1ccc(-c2ccc(-c3nnn(CC(C)=O)n3)cc2)cc1	none
NN(Cc1ccccc1)C(=S)Nc1ccc(Cl)c(Cl)c1	none
Cc1cc2nc(-c3ccccc3O)[nH]c2cc1C	none (no result: ZTA DNA inh, NALP1 yeast inh, NALP3 yeast inh, EBNA-1 inh, PolyA inhibitor)
CC1(CNC(=O)C(=O)NCC2(C)CO2)CO1 (configuration not stated)	none (no result: ZTA DNA inh, NALP1 yeast inh, NALP3 yeast inh, EBNA-1 inh, PolyA inhibitor)
CCOC(=O)c1ccc2ncc(C(=O)OCC)c(Nc3ccc(N4CCOCC4)cc3)c2c1	none
COc1ccc(C(=O)NCc2ccncc2)cc1S(=O)(=O)NCc1ccc(Cl)cc1	none (no result: NALP1 yeast inh, EBNA-1 inh, PolyA inhibitor)
Cc1ccc(C(=O)Nc2cccc(C(F)(F)F)c2)cc1NC(=O)c1csc(-c2ccncc2)n1	none
Cc1cc(NC(=O)CCC(=O)N(CCC(C)C)C(C(=O)NC2CCCC2)c2ccccc2C)no1 (configuration not stated)	none
Cc1cccc(CC2S/C(=N/N=C/c3ccco3)NC2=O)c1 (configuration not stated)	dFosB act-1 25 | dFosB act-2 inactive
CCN(CC)CCN(C(=O)c1ccc(S(=O)(=O)N2CCCCC2)cc1)c1nc2cc3c(cc2s1)OCO3	dFosB act-1 32 | dFosB act-2 inactive
Cc1csc(NC(=O)CSc2nsc(SCC(=O)Nc3nc(C)cs3)c2C#N)n1	dFosB act-1 25.2 | dFosB act-2 inactive
O=C(CCN1C(=O)S/C(=C/c2ccccc2)C1=O)Nc1ccc(O)c(C(=O)O)c1	none
COc1ccccc1C(=O)Nc1ccnn1C1CCN(C(=O)c2ccoc2C)CC1	none
Cc1ccccc1-n1nnnc1SCC(=O)Nc1ccc(N2CCN(C)CC2)cc1	none
CCOc1ccc(S(=O)(=O)N2CCC(C(=O)NCc3ccccc3CN3CCCC3)CC2)cc1	none (no result: NALP1 yeast inh, EBNA-1 inh, PolyA inhibitor)
COc1ccc(C)cc1NC(=O)CNC(=O)Cn1ccc2ccccc2c1=O	dFosB act-1 47.1 | dFosB act-2 inactive
CSc1ccccc1NC(=O)c1ccccc1C	none
Cn1c(=O)n(C)c2cc(NC(=O)c3ccc(F)cc3)ccc21	none
Nc1nonc1-n1nnc(C(=O)N/N=C/c2c(Cl)cccc2Cl)c1CSC1=NCCS1	dFosB act-1 27 (no result: NALP1 yeast inh) | dFosB act-2 inactive
O=C(Nc1ccccc1C(=O)O)c1cc(S(=O)(=O)N2CCCCC2)c(Cl)cc1Cl	none
CC[C@]12c3[nH]c4ccc(OC)cc4c3CCN1C(=O)C(CC(=O)NCCc1ccccn1)C[C@@H]2C(=O)N1CCN(C(=O)c2ccco2)CC1 (some centres not stated)	none (no result: ZTA DNA inh, NALP1 yeast inh, NALP3 yeast inh, EBNA-1 inh, PolyA inhibitor)
Cc1n[nH]c(C)c1CCc1nc2c3ccccc3nc(SCC(=O)Nc3ccccc3F)n2n1	dFosB act-1 57 | dFosB act-2 inactive
CC(=O)c1sc(NC(=O)c2ccc(Cl)cc2)nc1C	dFosB act-1 34 (no result: NALP1 yeast inh) | dFosB act-2 inactive
Nc1nonc1-n1nnc(C(=O)N/N=C/c2ccc3c(c2)OCO3)c1CSc1ccccc1	dFosB act-1 36 | dFosB act-2 inactive
CC(=O)Nc1cccc(-c2nc3ccc(NC(C)=O)cc3s2)c1	none
CCOC(=O)c1sc2nc(C)[nH]c(=S)c2c1C	dFosB act-1 21 (no result: ZTA DNA inh, EBNA-1 inh) | dFosB act-2 inactive
O=C(N/C(=C\c1ccc(F)cc1)C(=O)N1CCOCC1)c1ccccc1	none
COc1cc(-c2nc(S(=O)(=O)c3ccc(C)cc3)c(N(C)C)o2)cc(OC)c1OC	none
CCOc1ccc(CNC(=O)Cn2nc(C)c3c(C)n(-c4ccc(C)cc4)nc3c2=O)cc1	dFosB act-1 59 | dFosB act-2 inactive
CCCOc1ccc(-c2c(C(=O)N/N=C/c3ccccc3)nnn2-c2nonc2N)cc1	dFosB act-1 30 (no result: NALP1 yeast inh) | dFosB act-2 inactive
Clc1cc2nc(-c3cccnc3Cl)[nH]c2cc1Cl	dFosB act-1 35, PolyA inhibitor inconclusive | dFosB act-2 inactive
COc1ccc2sc(N(CCCN(C)C)C(=O)c3ccc(S(=O)(=O)N4CCc5ccccc5C4)cc3)nc2c1	dFosB act-1 33 (no result: NALP1 yeast inh) | dFosB act-2 inactive
O=[N+]([O-])c1ccc2[nH]cc(S(=O)(=O)N3CCN(c4cccc(Cl)c4)CC3)c2c1	dFosB act-1 25.9 | dFosB act-2 inactive
NC(=O)c1ccc(NC(=O)COC(=O)c2cc3ccccc3cc2O)cc1	dFosB act-1 36 (no result: ZTA DNA inh, NALP1 yeast inh, EBNA-1 inh, PolyA inhibitor) | dFosB act-2 inactive
COc1ccc(Br)cc1CNC(=O)CCc1nc(-c2ccc(C)cc2)no1	dFosB act-1 20.6 | dFosB act-2 inactive
Cc1cccc(NC(=O)CSc2nc3ccccc3c3nc(CCc4c(C)n[nH]c4C)nn23)c1	dFosB act-1 44 | dFosB act-2 inactive
COc1ccc(C(=O)Nc2nnc(SCC(=O)NCc3ccco3)s2)cc1OC	dFosB act-1 26 | dFosB act-2 inactive
COc1ccccc1/C=N/NC(=O)c1cccc2ccccc12	dFosB act-1 37 | dFosB act-2 inactive
O=[N+]([O-])c1ccccc1OCCOc1ccccc1[N+](=O)[O-]	dFosB act-1 23 | dFosB act-2 inactive
Nc1nonc1-n1nnc(C(=O)N/N=C/c2ccc(OCc3ccccc3)cc2)c1COc1ccc(F)cc1	none (no result: NALP1 yeast inh)
Cc1cc(C)c2c(n1)sc1c(-c3ccccc3)c(C#N)c(N)nc12	dFosB act-1 29.3 | dFosB act-2 inactive
